The campaign covered roughly 320,000 compounds. About 1,300 (0.41%) were called active. Inconclusive results (about 3%) are left out. How the calls were made is not given here. The list is a sample of the results. Entries with a potency or affinity are not part of this list.

This experiment in a line: growth inhibition of non-replicating M. tuberculosis (AID 488890).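 Further: plate controls were DMSO cells for no effect and high antibiotic wells for full effect.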 Particulars: Mycobacterium tuberculosis non-replicating, at 25 µM, stronger effect = higher value.
Broadly, the inhibition is the relative decrease from the control value, in per cent. On to `COC(=O)c1ccc2c(=O)n(CCCCCC(=O)O)c(=O)[nH]c2c1`, for which the inhibition is -11.8%.
Turning to `CC(NC(=O)CCC(=O)c1ccc(F)cc1)C1CC2CCC1C2` (stereo not drawn), the inhibition is 11.8%.
Turning to `CC(NC(=O)c1cccc(S(=O)(=O)N(C)C)c1)C1CC2CCC1C2` (stereo not drawn), the inhibition was -2.47%.
`CC(NC(=O)COC(=O)c1ccccc1F)C1CC2CCC1C2` (stereo not drawn): the inhibition worked out at 71%.
For the compound `CC(NC(=O)c1ccc(F)cc1F)C1CC2CCC1C2` (stereo not drawn), the inhibition is 77.7%.
For `O=C(C1CCCN(S(=O)(=O)c2cccc3nsnc23)C1)N1CCN(c2ccccn2)CC1` (stereo not drawn), the inhibition stood at 16.4%.
For `CCCCN(C(=O)NCCCCCCNC(=O)N(CCCC)C1CCS(=O)(=O)C1)C1CCS(=O)(=O)C1` (stereo not drawn) the value was -10.6%.
As to `COc1ccc(CC(=O)OCc2nnc(-c3ccccc3)o2)cc1`, the inhibition worked out at 66.7%.
Regarding `COc1cccc(C(Nc2ccccn2)c2oc(CO)cc(=O)c2O)c1` (stereo not drawn), the inhibition is 8.94%.
With `O=C(COc1ccc(CO)cc1)Nc1ccc(F)cc1`, the inhibition is -2.12%.
For the compound `CC(=O)c1cccc(NC(=O)COc2ccccc2)c1`, the inhibition came out at 54.2%.
As for `O=C(COc1ccccc1)Nc1cccc(-c2nnc(-c3ccccc3)o2)c1`, the inhibition amounted to 15.8%.
In the case of `CC(=O)Nc1ccc(/C=N/OCC(=O)Nc2ccc(C)cc2)cc1`, the inhibition is 31.8%.
Consider `CC(C)CNC(=O)c1cccc(NC(=O)COc2cccc([N+](=O)[O-])c2)c1`, for which the inhibition was determined as 16.2%.
Consider `CNC(=O)CO/N=C/c1ccc(N(C)C)cc1`, for which the inhibition worked out at 3.3%.
On to `CC(=O)Nc1cccc(OCC(=O)Nc2ccc(F)cc2)c1`, for which the inhibition was -6.82%.
In the case of `CCOC(=O)c1cccc(NC(=O)COc2ccc([N+](=O)[O-])cc2)c1`, the inhibition was found to be 73.8%.
Take `Cn1c(N)c(C(=O)COC(=O)Cc2ccc(Br)cc2)c(=O)n(C)c1=O`: the inhibition was found to be 3.86%.
On to `O=C(Cc1ccc(F)cc1)N1CCC(CC2CC(c3cccc(Br)c3)=NO2)(C(=O)NCC2CCCCC2)CC1` (stereo not drawn), for which the inhibition worked out at 37%.
Next, `COc1ccc(-n2c(C)c(C)c3c(NCCCO)ncnc32)cc1`: -0.92%; `COc1ccc(-n2c(CN3CCN(C)CC3)nc3ccc([N+](=O)[O-])cc3c2=O)c(OC)c1`: 1.89%.
For `COc1ccc(C(=O)CC(=O)C(=O)Nc2c(C)cccc2C)cc1` the value was 78.4%; for `O=C(C1CCN(S(=O)(=O)c2ccc(Br)cc2)CC1)N1CCOCC1`, -10.1%; for `COC(=O)c1ccc(C)c(NC(=O)Cc2ccc([N+](=O)[O-])cc2)c1`, 21.2%.
In the case of `COc1ccc(S(=O)(=O)N2CCC(C(=O)NCCOc3ccccc3F)CC2)cc1OC`, the inhibition came to 24.4%.
For `COc1ccc(/C=N/OCC(=O)Nc2ccc3c(c2)OCO3)c(OC)c1` the value was 59.9%.
Turning to `CC(=O)Nc1cccc(OCC(=O)Nc2ccccc2)c1`, the inhibition was -8.67%.
Turning to `Cc1cc(NC(=O)CO/N=C/c2ccc3c(c2)OCO3)ccc1Br`, the inhibition is -0.49%.
`O=C(COc1ccccc1F)Nc1ccc2c(c1)OCCO2`: the inhibition stood at 52.5%.
With `CC(=O)Oc1ccc(/C=N/NC(=O)CCSc2ccccc2)cc1`, the inhibition was 9.49%.
For the compound `COC(=O)N/N=C/c1cccc(OCCSc2ccc(Cl)cc2)c1`, the inhibition worked out at 74.7%.
Next, `COC(=O)COc1cccc(NC(=O)C(c2ccccc2)c2ccccc2)c1`: 3.23%; `CCC(=O)c1ccc(OCC(=O)Nc2ccc3c(c2)OCCO3)cc1`: 69.5%.
For the compound `COc1cc(OC)cc(C(=O)OCc2cc3ccccc3[nH]c2=O)c1`, the inhibition is -16%.
On to `COc1ccc(NC(=O)/C(=C/c2cccs2)NC(=O)c2ccco2)cc1`, for which the inhibition is -0.67%.
As to `Nc1cc(N)nc(SCC(=O)Nc2ccc3c(c2)OCO3)n1`, the inhibition stood at 2.02%.
`CS(=O)(=O)Oc1ccc(/C=N/NC(=O)c2ccncc2)cc1`: the inhibition came out at 60.2%.
For the compound `O=c1cc(-c2ccccc2)nc2nc(SCc3ccccc3)[nH]n12`, the inhibition worked out at 60.3%.
For `O=C(CCn1c(=S)oc2ccccc21)Nc1ccccc1Br` the value was -5.39%; for `O=C(O)c1ccc2c(c1)C(=O)N(NC(=O)c1ccccc1)C2=O`, -12.7%; for `COC(=O)c1ccc(NC(=O)COc2ccc3c(c2)OCO3)cc1`, 79.3%.
With `CCc1ccccc1NC(=O)COc1ccc2c(c1)OCO2`, the inhibition was determined as 65.4%.
As for `CC1=C(C(=O)Nc2ccccc2C(F)(F)F)C(c2sccc2C)NC(=S)N1` (stereo not drawn), the inhibition is -0.9%.
With `COc1ccc(Oc2c(O)c3ccccc3n(C)c2=O)cc1`, the inhibition is 9.82%.
For `Cn1c(=O)c(-c2ccccc2)c(O)c2ccccc21` the value was 23.1%.
As for `CCCCCCn1c(=O)c(C(=O)Nc2cccc(C)n2)c(O)c2ccccc21`, the inhibition is -13.9%.
As for `CCCCCn1c(=O)c(-c2nc3ccccc3[nH]2)c(O)c2ccccc21`, the inhibition turned out to be 1.53%.
Next, `CCCCn1c(=O)c(C(=O)Nc2ccccc2)c(O)c2ccccc21`: -12.7%.
For `CCCCCn1c(=O)c(C(=O)Nc2ccccc2)c(O)c2ccccc21`, the inhibition was found to be 16.7%.
Turning to `CCCCn1c(=O)c(C(=O)Nc2ccccc2C)c(O)c2ccccc21`, the inhibition was -11.7%.
As to `CC(C)NC(=O)c1c(O)c2cccc3c2n(c1=O)CCC3`, the inhibition is 11.9%.
`CCCCCn1c(=O)c(C(=O)Nc2ccccc2Cl)c(O)c2ccccc21`: the inhibition was -6.13%.
For `CNC(=O)c1c(O)c2cccc3c2n(c1=O)CCC3`, the inhibition came to 45.4%.
As for `CC1C/C(=N\NC(=O)c2ccc(NS(=O)(=O)c3ccc(Br)cc3)cc2)CC(C)(C)C1` (stereo not drawn), the inhibition was -12.6%.
On to `Cc1nc(CCNC(=O)COc2ccccc2)cs1`, for which the inhibition is -16%.
`CCCC(=O)n1nc(-c2ccc(Cl)cc2)nc1SC`: the inhibition came out at 64.9%.
Regarding `O=C(CSc1nnc(Nc2ccccc2)s1)Nc1ccc(S(=O)(=O)N2CCOCC2)cc1`, the inhibition was 6.81%.
Regarding `Cc1cccc(N2CCN(C(=O)c3cc(=O)[nH]c4ccccc34)CC2)c1C`, the inhibition came out at 24.4%.
Take `CCCC(C)C1c2c(c(C)c(C)oc2=O)Oc2c(C)c(C)oc(=O)c21` (stereo not drawn): the inhibition amounted to 25.8%.
Turning to `O=C1c2ccccc2C(=O)N1OS(=O)(=O)c1ccccc1`, the inhibition was found to be 19%.
Turning to `Cc1nn(C)cc1/C=N\NC(=O)c1ccc2c(c1)c(C)c(C)n2Cc1ccccc1`, the inhibition is -7.16%.
For `CCOc1ccccc1NC(=O)NCc1ccccc1F` the value was 13.2%.
As to `COc1ccc(/C=N/NC(=O)c2cccc(NC(=O)c3ccccc3)c2)c(C(=O)O)c1OC`, the inhibition amounted to 31.1%.
On to `Cc1c(CCC(=O)N[C@@H](C)C(=O)O)c(=O)oc2cc3occ(-c4ccccc4)c3cc12`, for which the inhibition came out at 0.57%.
On to `NS(=O)(=O)c1cc(C(=O)NCCc2ccccn2)ccc1Cl`, for which the inhibition came out at 7.03%.
For the compound `O=C(N/N=C/c1cccn1-c1ccccc1)c1ccncc1`, the inhibition came to 52.4%.
Regarding `Cc1ccc(/C=N/NC(=O)c2ccc(C(=O)N/N=C/c3ccc(C)s3)o2)s1`, the inhibition was -14.7%.
Next, `Cn1cccc1/C=N/NC(=O)c1cccnc1`: 6.3%; `Cc1cccc(C)c1-n1c(C)cc(/C=N/NC(=O)c2ccncc2)c1C`: 78%.
For `Cc1ccsc1/C=N/NC(=O)c1cccnc1` the value was -17.1%; for `Cc1ccc(-n2c(C)cc(/C=N/NC(=O)c3ccncc3)c2C)c(C)c1`, 73.9%; for `Cc1ccsc1/C=N/NC(=O)c1ccc([N+](=O)[O-])cc1`, -7.45%.
Next, `Cc1ccc(/C=N/NC(=O)c2ccccn2)s1`: 59.8%; `Nn1c(SCC(=O)NC2CCCCC2)nnc1-c1ccccc1F`: 9.14%; `COC(=O)Nc1ccc(S(=O)(=O)N2CCCC(C(=O)Nc3cccc4c3OCCO4)C2)cc1` (stereo not drawn): 17.4%.
For `Cc1ccc(C(=O)N/C(=C/c2ccc(Cl)cc2)C(=O)Nc2cccc(C(=O)O)c2)cc1`, the inhibition was determined as 17%.
Consider `Cc1cc(NC(=O)CCC(=O)N(CC(=O)NCC2CCCO2)c2ccc(C)c(C)c2)no1` (stereo not drawn), for which the inhibition was -4.55%.
On to `COc1nc(NCCO)nc(Nc2ccc([N+](=O)[O-])cc2)n1`, for which the inhibition was -18%.
Take `CSc1ccc(CCNC(=O)C2CCCN(c3nn4c(=O)cc(C)nc4s3)C2)cc1` (stereo not drawn): the inhibition was 5.95%.
As for `CC1(C(O)(C#CCN2CCCCC2)c2ccccc2)CCCC1` (stereo not drawn), the inhibition amounted to 3.27%.
Regarding `Clc1ccc(Cl)c(-c2nc(-c3ccncc3)no2)c1`, the inhibition is -30.7%.
Next, `CCc1ccc(OCC(=O)N2CCN(c3ccccc3F)CC2)cc1`: 52.6%.
Next, `COC(=O)c1ccccc1NC(=O)COC(=O)c1cccnc1`: 2.43%.
Next, `Cc1cccc(CN2CCSCC2)c1`: 21.4%.
`Cc1ccc(NC(=O)CNC(=O)c2ccc(C)s2)nc1`: the inhibition was -9.04%.
In the case of `O=C(N/N=C/c1cc(Br)cc(Br)c1O)c1ccncc1`, the inhibition is 57.1%.
For the compound `Cc1ccc(/C=N/NC(=O)c2ccc(-c3ccccc3)cc2)o1`, the inhibition was determined as 4.22%.
Next, `O=C(N/N=C/c1ccc(Br)s1)c1cccs1`: 79.8%.
As for `Cc1ccc(/C=N/NC(=O)c2cccnc2)s1`, the inhibition came to 75.2%.
Next, `O=C(N/N=C\c1cc(Br)cs1)c1ccncc1`: 71.3%.
In the case of `Cc1ccc(/C=N/NC(=O)c2cccnc2)o1`, the inhibition came to 7.34%.
For `O=C(N/N=C\c1ccncc1)c1ccc(Br)s1` the value was 15.2%.
On to `O=C(N/N=C/c1cc(Br)c(Br)o1)c1cccnc1`, for which the inhibition was 40.9%.
With `COc1cc(NS(=O)(=O)c2ccc(NC(=S)NC(=O)c3ccc(F)cc3)cc2)nc(OC)n1`, the inhibition turned out to be 42.3%.
As for `CCn1c(CN2CCOCC2)nnc1SCC(=O)Nc1cccc(C)c1`, the inhibition was -3.97%.
For `O=C(NCCC(=O)N1CCC2(CC1)NCCc1[nH]cnc12)c1ccc(Br)cc1`, the inhibition came to 10.4%.
On to `Cn1ncc2c(Nc3ccc(Br)cc3)nc(Nc3ccc(Br)cc3)nc21`, for which the inhibition turned out to be 9.77%.
Regarding `O=C(N/N=C/c1cn(-c2ccccc2)nc1-c1cc2ccccc2o1)c1ccncc1`, the inhibition came out at 42.8%.
Next, `O=C(N/N=C/c1cn(-c2ccccc2)nc1-c1cccs1)c1ccncc1`: 48.3%.
Consider `COc1ccc(N=C2NC(=O)C(CC(=O)NCCc3ccc(OC)c(OC)c3)S2)cc1` (stereo not drawn), for which the inhibition turned out to be 14.1%.
Consider `CC(NC(=O)c1ccc2c(=O)n3c(nc2c1)CCC3)c1ccc(S(N)(=O)=O)cc1` (stereo not drawn), for which the inhibition is -7.93%.
Regarding `Cc1ccc(S(=O)(=O)N2CCCN(C(=O)c3cc4ccccc4[nH]3)CC2)cc1`, the inhibition is 11.2%.
As for `COc1cccc(NC(=O)NNS(=O)(=O)c2ccc(OC)cc2OC)c1`, the inhibition is -16.4%.
`Oc1c(C(c2ccccn2)N2CCCCC2)cc(Cl)c2cccnc12` (stereo not drawn): the inhibition was determined as 75.4%.
For `CN1CCN(C(c2cccnc2)c2ccc3cccnc3c2O)CC1` (stereo not drawn), the inhibition came out at 28.6%.
As to `CCCCOc1ccc(NC(=O)CSc2nnnn2C)cc1`, the inhibition was found to be 18.5%.
Regarding `Cn1cccc1/C=C1/C(=O)NC(=O)N(Cc2ccc(F)cc2)C1=O`, the inhibition is 74.5%.
In the case of `Cn1cccc1/C=C1\C(=O)NC(=O)N(Cc2ccccc2)C1=O`, the inhibition stood at 73%.
On to `CC1CN(c2nc3ccccn3c(=O)c2C=O)CC(C)O1` (stereo not drawn), for which the inhibition was found to be 1.76%.
Take `CCn1nnc(NC(=O)Cc2ccc(Cl)cc2)n1`: the inhibition was determined as 11.1%.
As for `CCCn1nnc(NC(=O)c2ccc(-c3cccc(Cl)c3)o2)n1`, the inhibition turned out to be 59.5%.
On to `CCn1nnc(NC(=O)c2ccc(-c3ccccc3[N+](=O)[O-])o2)n1`, for which the inhibition was determined as 9.81%.
Regarding `CCn1nnc(NC(=O)c2ccc(Br)o2)n1`, the inhibition is -5.58%.

The values above are taken from PubChem BioAssay AID488890 (Southern Research Specialized Biocontainment Screening …, 2010).
